Test results from ChEMBL document CHEMBL4513216, “Probing the Open Global Health Chemical Diversity Library for Multistage-Active Starting Points for Next-Generation Antimalarials” (ACS Infect Dis, 2020).
Among all 65,000 compounds or so, about 2,100 (3.2%) showed an effect of 50% or more. The median lay at about -52%. For the sample, strong results were picked, then their nearest neighbours and some compounds at random.

test system: Plasmodium falciparum; assay: Screen against P. falciparum Asexual Blood Stage (ABS), at 5uM; assay type: functional, Dd2; details: tested at 5 uM

| Compound | INHIBITION [%] |
| --- | --- |
| COc1cc(N2CCC3(CCN(Cc4csc(C)n4)C3=O)C2)ncn1 (centres undefined) | -8.45 |
| Cc1ncc(CN(C)CC(O)c2ccc(OC(F)(F)F)cc2)s1 (centres undefined) | 64 |
| Cc1nc(C)c(S(=O)(=O)NC(=O)c2sccc2C)s1 | -118 |
| Cc1cc(C)n(CC2CN(CC(=O)NCc3ccccn3)CCO2)n1 (centres undefined) | -102 |
| CCc1nc(C)c(CC(=O)N2CCC3(CC2)OCCCC3O)c(=O)[nH]1 (centres undefined) | -109 |
| Cc1ccc(CN2CCc3ncnc(OC(C)C)c3CC2)s1 | 0.437 |
| Fc1ccc(CN2CCCC2Cn2cccn2)c2ncccc12 (centres undefined) | 59.1 |
| Cc1ccc(C(=O)N2CCN(Cc3cccs3)CC2)n1C | -20.2 |
| CCN1CCOC(CNCc2ccccc2OCC(=O)N(C)C)C1 (centres undefined) | -19.5 |
| Cc1ccc2c(c1)CN(C(=O)C1CCCCC1)C(CN(C)C)CO2 (centres undefined) | 66 |
| CCc1c(-c2ccccc2)nc2c(c(C)c(C)n2CCN(C)C)c1N | 67.6 |
| CC(=O)N1CC2(CCN(Cc3ccc(Cl)cc3)C2)Cc2ccccc21 (centres undefined) | 9.12 |
| Cc1cccc(C(=O)N2C[C@@H]3OCCN(CCN4CCCC4)[C@@H]3C2)n1 | -112 |
| Cc1cccc(CNCC2(O)CCCN(CC3CCCCC3)C2=O)n1 (centres undefined) | -3.18 |
| Cc1c(NC(=O)c2ncn[nH]2)cccc1C(=O)NC(C)(C)C | -21 |
| NC(CC1CCCC1)c1ccc(Oc2ccccc2)cc1 (centres undefined) | 79.9 |
| Cc1ccc2c(c1)CCC21CCN(C(=O)CN(C)C)CC1 | 50.7 |
| Clc1ccc(C2(NCc3noc(C4CC4)n3)CCOCC2)cc1 | 3.57 |
| CCc1cccc(N2CCC(NC(=O)c3ccco3)CC2)c1 | 60.4 |
| CC(C)Oc1ccccc1OCCN1C(=O)CCNC1=O | -16.4 |
| Cc1cc2nc(C(C)C)cc(NC(C)c3nncn3C3CCCC3)n2n1 (centres undefined) | -49.8 |
| CN(CCn1cccn1)S(=O)(=O)c1ccc(C#N)cc1 | -48.4 |
| COc1nccnc1N1CCC(C(=O)O)(n2ccc(C(C)(C)C)n2)CC1 | -5.61 |
| Cc1ncsc1CN1CC[C@H](O)[C@@H](n2cnc3c(N)ncnc32)CC1 | -98.6 |
| Cc1cnn(C2CN(CC(O)c3ccccc3)C2)c1 (centres undefined) | 40.9 |
| CC(C)NC(=O)C1CN(C(=O)NCc2ccccc2)CC12CCOCC2 (centres undefined) | -153 |
| CN(C)C(=O)CN1CCC2(CC1)COc1ccccc1S(=O)(=O)N(C)C2 | -44.5 |

| Compound | INHIBITION [%] |
| --- | --- |
| CC(Cn1cccn1)NCc1ccc(OCc2ccncc2)cc1 (centres undefined) | -96.3 |
| CCN(C)C[C@@H]1CN(S(=O)(=O)c2ccc(C#N)cc2)C[C@@H]1CO | 15.5 |
| Cc1ccc(CN2CC[C@@H]3[C@@H](CO[C@H]3CN3CCN(C)CC3)C2)cc1 | -1.6 |
| COc1ccccc1N1CCC(CNCc2cccc(OC)c2OC)C1 (centres undefined) | 57 |
| CCC[C@@H]1CN(C(=O)c2ccccc2C(C)=O)C[C@H]1N(C)C | -112 |
| CCN1CCC(NC(=O)NCC(O)c2ccc(Cl)c(F)c2)CC1 (centres undefined) | -34.9 |
| c1cc(CN2CCC3(CCOCC3COCC3CC3)CC2)co1 (centres undefined) | 14.4 |
| N#Cc1ccc(CNCCS(=O)(=O)N2CCc3ccccc32)cc1 | -57.5 |
| Cc1ccc(-c2nc(CSCCC(=O)NC(N)=O)co2)cc1 | -132 |
| O=C(NCc1ccncc1)Nc1cc(C(F)(F)F)c[nH]c1=O | -57.7 |
| CC(O)(CNC(=O)c1c(F)cccc1Cl)c1ccco1 (centres undefined) | -45.8 |
| c1nc(N2CCCC2)cnc1C1CCNCC1 | -135 |
| CCN(CCO)Cc1ccc(Br)c2cccnc12 | 54.2 |
| Cc1nn(-c2ccccc2)c(C)c1-c1ccnc(N2CCCOCC2)n1 | -64.7 |
| Cc1ccc(S(=O)(=O)NCC2(O)CCOc3ccccc32)s1 (centres undefined) | -36.2 |
| CCc1ccc(CN2CCC3(CC2)C(=O)N(C)CCN3CC2CC2)cc1 | 68.9 |
| Cc1cc2n(n1)CC(CNC1CCN(c3ccccn3)CC1)CN2 (centres undefined) | -45.8 |
| O=C(C1CNCCN1C(=O)CCOc1ccccc1)N1CCOCC1 (centres undefined) | -116 |
| CN(C(=O)CN1CCCC1Cc1ccccc1)c1ccccc1 (centres undefined) | 22.7 |
| CC(C)c1cc(C(=O)NCCc2nc(-c3ccncc3)n[nH]2)[nH]n1 | 66.4 |
| CCN1C[C@@H]2[C@@H](OC)CCN(S(=O)(=O)c3ccccc3)[C@@H]2C1 | 33.8 |
| O=C(NC1CC1)C1CCc2nnc(C3CC3)n21 (centres undefined) | -100 |
| Nc1cc(-c2cccs2)nn(CC(=O)N2CCc3ccccc32)c1=O | -13.9 |
| CC(C)C1CN(C(=O)c2cn3cc(Cl)cnc3n2)CCCN1CC1CC1 (centres undefined) | -26.8 |
| CN(C)[C@H]1CCN(c2ccnc(C(=O)NCc3ccco3)c2)C1 | -95.2 |
| CCC(NC(N)=O)c1ccccc1OCC(=O)N1CCCC1 (centres undefined) | -37.9 |
| Cc1ccc(N2CC[C@@H]3[C@@H]2CCN3C(=O)Cc2ccccc2)nn1 | -79 |

| Compound | INHIBITION [%] |
| --- | --- |
| NCC1CN(c2nc(-c3cccnc3)nc3c2CCNCC3)CCO1 (centres undefined) | -84.9 |
| c1cnc(N2CCCC(c3cncc(-n4ccnc4)n3)C2)nc1 (centres undefined) | -20.6 |
| Cc1cccc(C(=O)N2CCO[C@H]3[C@H](OCCN(C)C)CC[C@@H]32)n1 | -57.1 |
| CC(C)(C)C(=O)N1CCC2(CNS(=O)(=O)c3cnccc3O2)C1 (centres undefined) | -18.2 |
| COC(=O)c1ncccc1N1CCN(C(=O)CN2CCOCC2)CC1 | -131 |
| N#Cc1cc(Cl)ccc1N1CCN(C(=O)C2CCC2)CC1 | -75.4 |
| CC(=O)c1c(C)nn(CC(=O)N2CCCC2c2ccc(C(N)=O)s2)c1C (centres undefined) | -149 |
| CCN(Cc1cc(Cl)ccc1OC)Cc1nccn1C | 67.2 |
| O=C1Nc2ccccc2CN(CC2CC2)C12CCNC2 (centres undefined) | -2.03 |
| Cc1ccc(CN2CCC3(CCC3NS(=O)(=O)c3ccccc3)CC2)o1 (centres undefined) | 62.4 |
| CCc1nccn1CCC(=O)N1C[C@@H]2CC[C@H]1CN(C(=O)N(C)C)C2 | -28.8 |
| COC1CCN(CCNC(=O)NCC(C)c2cccc(C)c2)CC1 (centres undefined) | 54.5 |
| CC1CCN(C(=O)C(C)N2CCN(c3nccs3)CC2)CC1 (centres undefined) | -55.4 |
| OC1(Cn2ccc3ncccc32)CCN(Cc2cccs2)CC1 | 4.9 |
| CN(CC1(O)CCCN(Cc2cccc(F)c2F)C1=O)C1CCCCC1 (centres undefined) | 65 |
| NC1CCC(Nc2nccc(CCC(F)(F)F)n2)CC1 (centres undefined) | 50.3 |
| CC(C)CN1CC[C@@H]2[C@@H]1CCN2S(=O)(=O)c1cccs1 | 17.9 |
| O=C1N[C@@H]2CCN(C(=O)C3CCCC3)[C@@H]2C(=O)N1c1ccc(F)cc1 | 56.1 |
| COc1cccc(-c2cc(NCC(=O)O)nc3[nH]ccc23)n1 | -47 |
| Cc1cc(C(=O)NCC(F)(F)F)c2c(C3CCNCC3)noc2n1 | -42.4 |
| COc1cc(CNCCc2cc(F)cc3c2OCOC3)cc(OC)c1 | 31.1 |
| Cc1ccc(-c2cc(CNc3ncnc4c3CCNCC4)no2)cc1 | 63.5 |
| CCCC(NC(=O)c1ccc(OC)cc1C)c1nnn[nH]1 (centres undefined) | -54.4 |
| O=C1OCCN1Cc1ncnn1Cc1c(F)cccc1Cl | -76.9 |
| CCn1cnnc1C1CCN(C(=O)c2cnn(C(C)(C)C)c2)CC1 | -133 |
